The full list was thinned out, with hits kept by preference.
KDM5B inhibitor = KDM5B demethylase inhibition | KDM5B demethylase, FDH-coupled NADH fluorescence (FDH is formaldehyde dehydrogenase) | Potency, µM (highest dose often 57.7 µM), usual class: inhibitors | 2.6% of 220,000 active; active = well fitted inhibition curve with a large enough effect; also: 0% is about no effect; nearly all actives have a fitted effect of over 70% in size
Target sequence (Q9UGL1 whole entry, looked up): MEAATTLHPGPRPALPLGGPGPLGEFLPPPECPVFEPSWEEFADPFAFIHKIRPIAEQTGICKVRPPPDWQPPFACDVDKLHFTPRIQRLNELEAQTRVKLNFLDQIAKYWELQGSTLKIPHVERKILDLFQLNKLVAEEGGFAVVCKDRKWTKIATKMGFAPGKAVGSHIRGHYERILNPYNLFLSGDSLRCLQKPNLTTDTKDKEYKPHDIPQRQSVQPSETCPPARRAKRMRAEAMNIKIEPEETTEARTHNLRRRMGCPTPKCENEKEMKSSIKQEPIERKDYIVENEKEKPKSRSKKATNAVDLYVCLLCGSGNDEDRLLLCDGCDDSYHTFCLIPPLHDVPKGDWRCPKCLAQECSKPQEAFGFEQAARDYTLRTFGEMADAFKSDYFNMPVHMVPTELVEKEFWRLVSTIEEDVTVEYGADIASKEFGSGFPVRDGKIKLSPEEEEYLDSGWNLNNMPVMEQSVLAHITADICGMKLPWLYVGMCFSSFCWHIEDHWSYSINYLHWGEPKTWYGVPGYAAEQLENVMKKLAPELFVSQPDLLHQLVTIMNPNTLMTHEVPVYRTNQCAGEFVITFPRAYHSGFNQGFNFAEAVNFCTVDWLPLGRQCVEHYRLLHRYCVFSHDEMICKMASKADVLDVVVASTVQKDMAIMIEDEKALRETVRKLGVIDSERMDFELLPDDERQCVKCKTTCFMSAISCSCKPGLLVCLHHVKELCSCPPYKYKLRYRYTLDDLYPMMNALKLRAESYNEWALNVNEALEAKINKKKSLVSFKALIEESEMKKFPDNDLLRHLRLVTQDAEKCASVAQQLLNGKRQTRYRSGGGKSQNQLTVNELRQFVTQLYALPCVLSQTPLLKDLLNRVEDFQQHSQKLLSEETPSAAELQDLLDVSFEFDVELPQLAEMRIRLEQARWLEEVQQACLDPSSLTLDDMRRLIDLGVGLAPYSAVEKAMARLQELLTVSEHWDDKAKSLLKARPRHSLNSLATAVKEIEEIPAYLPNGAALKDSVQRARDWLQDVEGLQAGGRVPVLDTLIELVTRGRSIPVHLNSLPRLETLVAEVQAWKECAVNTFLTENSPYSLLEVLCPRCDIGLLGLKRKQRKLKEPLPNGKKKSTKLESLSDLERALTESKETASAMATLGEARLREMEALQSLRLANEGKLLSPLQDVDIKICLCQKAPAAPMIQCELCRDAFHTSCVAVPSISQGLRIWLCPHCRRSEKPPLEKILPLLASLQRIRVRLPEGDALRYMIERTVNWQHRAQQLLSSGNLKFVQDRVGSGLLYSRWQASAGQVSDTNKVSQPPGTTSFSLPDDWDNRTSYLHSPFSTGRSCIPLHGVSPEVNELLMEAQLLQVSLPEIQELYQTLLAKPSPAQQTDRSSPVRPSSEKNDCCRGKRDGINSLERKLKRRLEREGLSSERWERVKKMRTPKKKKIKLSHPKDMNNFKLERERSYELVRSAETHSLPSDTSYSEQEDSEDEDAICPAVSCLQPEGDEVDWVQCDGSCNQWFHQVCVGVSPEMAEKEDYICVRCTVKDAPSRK
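KDM5BΔAP (200 nM final) in 50 mM HEPES pH 7.5, 0.01% Tween-20 was preincubated 10 min at RT with compound over a concentration range. Substrate mix (H3K4me3 12.5 µM, α-KG 25 µM, Fe²⁺, ascorbate, NAD⁺, FDH) was added, and NADH fluorescence change over 30 min gave dose-response curves.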
* marks the source's active call; other numbers are inactive results; i = inactive. Potency is read from the fitted curve at half-maximal effect.

SMILES	KDM5B inhibitor
CCOc1ccc(CN(C(=O)c2cc(=O)c3ccc(C)c(C)c3o2)C2CCS(=O)(=O)C2)cc1 (centres undefined)	i
O=C(NCCN1CCCC1)c1cc2cn(C3CC3)cc2s1	10µM*
CCOc1ccc(S(=O)(=O)Nc2cc(C(=O)N(C)C)ccc2N2CCNCC2)cc1	i
COc1ccccc1-c1cc(C(=O)N(C)C)nn2cccc12	i
NC(=O)c1cccnc1N1CCOC(CC(c2ccccc2)c2ccccc2)C1 (centres undefined)	i
O=C(NCc1nnc2ccc(-c3ccc(Cl)cc3)nn12)c1cccc(Cl)c1	22µM*
O=C1CCN(Cc2cccc(OC(F)(F)F)c2)CCCCCCN1	i
COc1ccc(C(=O)N[C@H]2C[C@@H](Cc3cc(CN4CCOCC4)on3)C2(C)C)cc1	i
COc1ccccc1-c1cc(NCc2ccncc2)c2onc(C)c2n1	28µM*
CS(=O)(=O)N1CCC(C2CCN(C(=O)COc3ccccc3)C2)CC1 (centres undefined)	i
COc1ccc(OCC(=O)N2CCN(c3cc(-c4ccccc4)[nH]n3)CC2)cc1	i
COc1ccccc1-c1nc(C(=O)NC2CC2)n2ccncc12	35µM*
CCOC(=O)c1cnc(SCC(=O)Nc2ccc(Br)cc2C)nc1N	i
O=C(NCc1ccncc1)c1cc(=O)c2ccccc2o1	i
O=C(CCCN1CCCCC1=O)N[C@@H]1[C@@H]2CCO[C@@H]2[C@@H]1C1CCCC1	i
COc1ncccc1-c1nccc2c(=O)cc(N3CCOCC3)oc12	40µM*
OCCCn1cnc(-c2ccccc2)c1COCc1ccccc1	i
CN(CC(=O)Nc1cccc(F)c1)C(=O)Cc1csc(-c2cccc(Br)c2)n1	i
CCCN1CCN(c2nnc(-n3cccc3CN3CCN(c4ccccc4)CC3)s2)CC1	i
N#Cc1cccnc1N1CC[C@@H](N2CCC(O)CC2)[C@H](O)C1	25µM*
O=C(CN1CCN(c2nc(-c3cccs3)nc3scc(-c4ccccc4)c23)CC1)N1CCCC1	i
Cc1ccc(C(=O)NC2CCc3nnc(C4CC4)n3CC2)c(=O)[nH]1 (centres undefined)	32µM*
O=C1CC(N2CCOCC2)C=C1Nc1ccccc1 (centres undefined)	i
Cc1cc(=O)n(CC(=O)NCc2ccccc2)c(N(C)Cc2ccccc2)n1	i
O=C(NCc1ccc2c(c1)OCO2)c1cc(=O)c2ccccc2o1	i
SMILES	KDM5B inhibitor
O=C(Nc1ccc(Cn2cncn2)cc1)c1csc(NCc2ccccc2)n1	i
COc1cc(NC(=O)N[C@H]2CO[C@H]3[C@@H]2OC[C@@H]3Nc2nccc(-c3ccc(-c4ccccc4)cc3)n2)cc(OC)c1	i
CCC(=O)NCCCNC(=O)c1cc(-c2ccccc2)nc2ccccc12	i
O=C(c1ncccn1)N1CCNc2cnc(Nc3ccc(-n4ccnc4)cc3)nc2C1	i
O=C(Nc1cccc(Cl)c1F)c1cc(S(=O)(=O)N2CCOCC2)c(Cl)cc1Cl	i
N=C(N)N1CCN(c2ccccc2)CC1	i
NC(=O)c1ccc2c(c1)C1(CCN(CC3CC3)C1)CN2Cc1ccccc1 (centres undefined)	35µM*
Cc1ccc(C(=O)COc2ccc(C3CCCCC3)cc2)cc1	i
Cc1cc(-c2cc(-c3ccccn3)nc3c(C)noc23)ccn1	i
CCOC(=O)C1=C(CN(CCOC)Cc2ccco2)NC(=O)NC1c1cccs1 (centres undefined)	i
COc1ccc(C)cc1NC(=O)N1CCCC(Cn2c(C3CC3)nc3cccnc32)C1 (centres undefined)	i
Cc1nn2c(c1-c1ccccc1[S+](C)(=O)[O-])N(CCCc1ccccc1)CCC2	25µM*
COc1ccc(Cc2nnc(SCC(=O)Nc3ccc(F)c(F)c3)n2C)cc1	i
CN1CC(=O)N(c2ccccc2F)Cc2c(NCCc3ccccc3F)ncnc21	i
O=C1OCCC1NCC(c1ccccc1)c1c[nH]c2ccccc12 (centres undefined)	i
Nn1c(SC(C(=O)N2CCCC2)c2ccccc2)nnc1-c1cc(Cl)ccc1Cl (centres undefined)	i
COc1ccc(C(=O)Nc2ccc3oc(-c4ccccc4)cc(=O)c3c2)cc1OC	i
O=C(c1ccoc1)N1CCC2(CC1)CN(c1ccncn1)CC2CO (centres undefined)	i
CN(C)C[C@@H]1CN(C2CCOCC2)C[C@H]1NC(=O)c1n[nH]c2ccccc12	22µM*
NC(=O)CN1CCCC(C(=O)O)C1 (centres undefined)	i
CCC(C)NC(=O)Cc1csc2nc(C)c(-c3cc(C)n(-c4ccc(C)cc4C)n3)c(=O)n12 (centres undefined)	28µM*
Cc1nc(NCC(C)C)sc1C(=O)NCc1ccco1	i
COc1ccc(-c2nnc3n2CCN(C(=O)c2ccccc2C)C3)cc1	i
COc1ccccc1OCCNC(=O)CCC[C@@H]1[C@H]2CCCN3CCC[C@@H](CN1C(C)=O)[C@@H]23	i
CCNC(=O)N1CCCC(Cc2nc(C3CCOCC3)no2)C1 (centres undefined)	i
SMILES	KDM5B inhibitor
COc1ccc(C(=O)N[C@H]2[C@H](O)[C@H](O)C[C@@H]2c2cccnc2)cc1	i
NC(=O)CCC[C@@H]1[C@H]2CCCN3CCC[C@@H](CN1Cc1ccccc1)[C@@H]23	i
COCc1nc(CCNC(=O)c2ccoc2)no1	i
COc1ccc(C2C(C(=O)OC(C)C)=C(C)Nc3nc4ccccc4n32)cc1 (centres undefined)	i
O=C(NCCc1ccccn1)C1CCC(=O)N(C2CCCCCC2)C1 (centres undefined)	i
C=CCOc1ccc(/C=C/c2cc(C(=O)O)c3ccccc3n2)cc1OC	i
Cc1ccc(-n2cc(-c3ccccc3)c3c(N4CCN(CCO)CC4)ncnc32)cc1Cl	i
COc1cccc(C(O)c2nc(C(=O)N3CCN(c4ccccn4)CC3)c(C)o2)c1 (centres undefined)	25µM*
Cc1cn2nc(C(=O)N3CCC(C(=O)NC4CCCCC4)CC3)cc2c(=O)[nH]1	i
COc1ccc(C2Cn3nnc(-c4noc(-c5ccccc5Cl)n4)c3CO2)cc1 (centres undefined)	i
CC(C)c1nnc2ccc(SCC(=O)O)nn12	i
CC1(C(=O)N2CCN(c3ccccn3)CC2)CCCCC(=O)N1 (centres undefined)	18µM*
Cc1nc2c(OCC(=O)c3ccccc3)cccn2c(=O)c1-c1cc(C)n(-c2ccc(Cl)cc2)n1	16µM*
COc1cc(CCC(=O)NCc2ccc3c(c2)OCO3)cc(OC)c1OC	i
CCOc1ccc(C2Cn3nnc(-c4nc(-c5cccc(Br)c5)no4)c3CO2)cc1 (centres undefined)	i
Cc1nn2c(c1-c1ccccc1Oc1ccccc1)N(C(=O)Cc1ccccc1)CCC2	i
O=C(NC1CCC1)c1ccc2c(c1)C1(CCN(CC3CC3)C1)CN2Cc1ccccc1 (centres undefined)	40µM*
COc1ccc(-c2nc(C(=O)N3CCN(C(C#N)c4ccc(F)cc4)CC3)cs2)cc1OC (centres undefined)	i
Cn1ccc(C(=O)N[C@@H]2COCC[C@@H]2OCc2cscn2)cc1=O	28µM*
O=C(O)/C(=C\c1ccc(Br)cc1)Sc1nc2ccccc2s1	i
N#Cc1ccc(C(=O)N2CCC3(CC2)CN(Cc2ccccc2)CC3CO)cc1 (centres undefined)	i
COc1ccccc1CC(=O)NCc1cccc(C(F)(F)F)c1	i
Clc1cccc(Nc2cnc3ccc(N4CCOCC4)nn23)c1	32µM*
O=c1c2ccsc2ncn1Cc1coc(-c2ccccc2Cl)n1	i
Cc1csc(CNC(=O)c2ccccn2)n1	i
OC1CCN(c2ccnc(N3CC[C@@H](c4ccc5c(c4)OCO5)[C@H](O)C3)n2)CC1	i
CC(C)NC[C@H]1O[C@@H](CO)[C@@H](O)[C@H]1N1CCN(c2ccccn2)CC1	25µM*
CCc1ccccc1NC(=O)c1cc2c(N3CCSCC3)nc(C)cn2n1	28µM*
